The source of these data is PubChem BioAssay AID696 (Sanford-Burnham Center for Chemical Genomics, 2007).

Out of some 96,000 compounds screened, about 1,200 (1.2%) were called active. What follows is part of a selection rich in actives, with near analogues and random picks from the rest. Unmarked numbers belong to inactive results. No stated cut-off is given here; in the data, active means activation fold above about 2; inactive means the rest.

The target of this assay is Alkaline phosphatase, placental type (Homo sapiens) (UniProt P05187). The assay can be described thus: PLAP enzyme activators, biochemical, luminescence, HTS (AID 696). To be noted: purified PLAP enzyme, luminescent substrate read-out; at 20 µM; stronger effect = higher value.
Sequence of Alkaline phosphatase, placental type (Homo sapiens) (P05187 whole entry, looked up): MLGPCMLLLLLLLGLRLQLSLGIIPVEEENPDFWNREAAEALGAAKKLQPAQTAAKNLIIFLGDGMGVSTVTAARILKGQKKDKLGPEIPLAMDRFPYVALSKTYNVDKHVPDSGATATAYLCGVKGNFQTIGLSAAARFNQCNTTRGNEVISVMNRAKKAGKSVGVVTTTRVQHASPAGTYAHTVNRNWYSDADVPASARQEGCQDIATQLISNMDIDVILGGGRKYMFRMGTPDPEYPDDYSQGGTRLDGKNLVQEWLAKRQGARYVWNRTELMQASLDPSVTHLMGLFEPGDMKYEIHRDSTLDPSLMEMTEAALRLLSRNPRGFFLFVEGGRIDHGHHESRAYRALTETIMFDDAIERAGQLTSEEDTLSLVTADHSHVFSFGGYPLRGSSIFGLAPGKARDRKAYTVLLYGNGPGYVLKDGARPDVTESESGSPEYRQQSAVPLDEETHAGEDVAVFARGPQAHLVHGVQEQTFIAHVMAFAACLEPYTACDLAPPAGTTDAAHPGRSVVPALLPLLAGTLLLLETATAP
With `CCOC(=O)c1c(N)n(CCN2CCOCC2)c2nc3ccccc3nc12`, the activation fold is 1.1.

Consider `COc1cc(Cn2c(N)c(C(=O)NCc3ccco3)c3nc4ccccc4nc32)cc(OC)c1OC`, for which the activation fold is 2.1 (active). To `CCOc1ccc(C2SCC(=O)Nc3c2c(C)nn3C2CCOC(C)(C)C2)cc1` (stereo not given) belongs 1.5; to `Nc1ccc(C(=O)N/N=C2/CN3CCC2CC3)cc1`, 0.9. With `CCOC(=O)c1c(N)n(Cc2ccccc2)c2nc3ccccc3nc12`, the activation fold was 0.9.
